Source: PubChem BioAssay (NCI)
This is part of a sample that, as a whole, favours compounds with a hit. Of some 83,000 tested, about 20% had one in any assay.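 Treatment: one concentration, 48 hours, 96-well format. Scoring: percent growth, with anything below 10 considered active.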 A number with no mark means an inactive call. Calls of active or inactive are those of the source.

What follows are molecules tested on HL-60(TB) leukemia (assay: NCI-60 one-dose screen, 48 h (100 = growth as untreated, 0 = no growth, -100 = all killed)). Conditions: 10 µM unless noted.

Row | Compound | growth
1 | COc1ccc(NC(=O)Nc2nc3ccc([N+](=O)[O-])cc3s2)cc1 | 2.05% (active)
2 | O=C(CSc1nnc(-c2c[nH]c3ccccc23)n1-c1ccccc1)Nc1ccc(C(=O)/C=C/c2ccccc2Cl)cc1 | 78%
3 | N#Cc1ccc(/C=N/NC(=O)c2[nH]c3ccc(Br)cc3c2-c2ccccc2)o1 | -25.1% (active)
4 | COc1cc(CNC(=O)C[C@H](C)CCC=C(C)C)ccc1OCc1cn(-c2cccc(C(F)(F)F)c2)nn1 | 96.3%
5 | O=C(c1ccc(Cl)cc1)C1[C@H](c2ccc(Br)cc2)[C@@H](c2ccccc2)NC12C(=O)Nc1ccc(Br)cc12 (some centres not stated) | -42.8% (active)
6 | C/C(=C\c1ccc(O)cc1O)c1ccc2ccc(O)cc2[o+]1 | 63.2%
7 | Cn1cc(-c2cc3nc(-c4cn(C)c5ncccc45)cc(N)n3n2)c2cc(Cl)ccc21 | -66.6% (active)
8 | O=C(CSc1nnc(-c2c[nH]c3ccccc23)n1-c1ccccc1)Nc1ccc(C(=O)/C=C/c2ccc(Br)cc2)cc1 | 83.2%
9 | O=C(Nc1ccc(OCC(=O)c2ccc(Cl)cc2)cc1)Nc1ccc(Cl)c(C(F)(F)F)c1 | 12.5%
10 | O=C1Nc2cc(-c3ccc(NS(=O)(=O)c4ccc(-c5ccccc5)cc4)cc3)ccc2/C1=C/c1ccc[nH]1 | 31%
11 | CCCCOc1ccc(Nc2nc3ccccc3nc2Nc2ccc(OCCCC)cc2)cc1 | 79.7%
12 | COc1c(F)ccc(C(=O)Nc2ccc3nc(NC(=O)C4CCCN(S(=O)(=O)c5cccc(Cl)c5)C4)sc3c2)c1F (configuration not stated) | 76.8%
